Where “and” joins values, the source holds several entries; their conditions need not be identical. Equal entries are not always repeated. This is part of a sample that, as a whole, favours compounds with a hit. Of some 83,000 tested, about 20% had one in any assay.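 Testing used 96-well plates and a 48-hour single-concentration exposure. Example: -40 means 40% of the starting cells died.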 A number with no mark means an inactive call. Calls of active or inactive are those of the source. Rule for the calls: active = growth percent below 10; inactive = the rest.

Among the test systems are HCT-15 colon; HT29 colon; SNB-75 CNS; SNB-19 CNS; U251 CNS; PC-3 prostate; SK-MEL-5 melanoma; UACC-62 melanoma; LOX IMVI melanoma; SK-MEL-28 melanoma; SK-MEL-2 melanoma; EKVX NSCLC; SN12C renal; UO-31 renal; TK-10 renal; ACHN renal; CAKI-1 renal; A498 renal; CCRF-CEM leukemia; MOLT-4 leukemia.
Common to all, as to assay: NCI-60 one-dose screen, 48 h (100 = growth as untreated, 0 = no growth, -100 = all killed)
Holding throughout (settings): 10 µM unless noted

As to `Cc1nc(-n2[nH]c(=O)ccc2=O)sc1N=Nc1ccccc1`, the growth with HCT-15 colon was 101%; in the assay on HT29 colon, 110%; in the assay on SNB-75 CNS it was 95.7%; in the assay with SNB-19 CNS, 99.3%; in the assay on U251 CNS it was 100%; in the assay on PC-3 prostate, 95.8%. The growth in the assay on SK-MEL-5 melanoma was 97.4%; in the assay with UACC-62 melanoma, 93.3%; with LOX IMVI melanoma it was 102%; in the assay on SK-MEL-28 melanoma, 103%; in the assay with SK-MEL-2 melanoma, 108%; in the assay on EKVX NSCLC, 96.5%. Further, the growth in the assay with SN12C renal was 97.7%; in the assay on UO-31 renal it was 84.1%; with TK-10 renal, 121%; in the assay with ACHN renal, 99.5%; in the assay on CAKI-1 renal, 91.5%; in the assay with A498 renal, 105%. In addition, the values for the growth in the assay with CCRF-CEM leukemia and in the assay on MOLT-4 leukemia were 100% and 99.4%, respectively.

Regarding `COc1ccc(C/C(C)=C(/c2ccc(OCCN3CCCC3)cc2)c2ccc(OC(=O)NCc3ccccc3)cc2)cc1`, the growth was 61.4% in the assay on HCT-15 colon; 18.6% with HT29 colon; 71.1% in the assay on SNB-75 CNS; 85.6% with SNB-19 CNS; 67.1% in the assay on U251 CNS; 67.3% with PC-3 prostate. Further, the growth in the assay with SK-MEL-5 melanoma is 77.8%; in the assay on UACC-62 melanoma it was 84.8%; in the assay with LOX IMVI melanoma, 84.4%; with SK-MEL-28 melanoma it was 84.7%; in the assay with SK-MEL-2 melanoma, 104%; in the assay with EKVX NSCLC, 87.5%. Moreover, the growth was 91.9% with SN12C renal; 59.9% with UO-31 renal; 92.8% in the assay on TK-10 renal; 89.7% in the assay with ACHN renal; 97.7% in the assay with CAKI-1 renal; 107% in the assay with A498 renal. In addition, the growth in the assay with CCRF-CEM leukemia was 47.3%; in the assay with MOLT-4 leukemia, 40%.

Regarding `COc1cc(/C=C(/c2ccccc2)[N+](=O)[O-])c(OC)c2c1OCO2`, the growth in the assay with HCT-15 colon is -30% (active); with HT29 colon, 1.28% (active); in the assay with SNB-75 CNS it was -92.6% (active); with SNB-19 CNS, -17.1% (active); in the assay on U251 CNS, -92.9% (active); in the assay with PC-3 prostate it was -50.5% (active). Also, the growth with SK-MEL-5 melanoma was -40.9% (active); with UACC-62 melanoma it was -29.2% (active); in the assay with LOX IMVI melanoma it was -87.6% (active); in the assay with SK-MEL-28 melanoma, -12.1% (active); in the assay with SK-MEL-2 melanoma, -23% (active); in the assay with EKVX NSCLC, -10.5% (active). The growth in the assay with SN12C renal is -39% (active); in the assay with UO-31 renal it was -100% (active); in the assay on TK-10 renal, -88.1% (active); with ACHN renal, -70.1% (active); in the assay with CAKI-1 renal, -65.2% (active); in the assay on A498 renal, -14% (active). Further, the growth is -6.26% (active) in the assay on CCRF-CEM leukemia and -10.5% (active) in the assay with MOLT-4 leukemia.

Regarding `COc1cc(CNC(=O)CCCC/C=C/C(C)C)ccc1O`, the growth in the assay with HCT-15 colon is 104% and 96.9%; with HT29 colon, 104%; in the assay with SNB-75 CNS, 93% and 100%; with SNB-19 CNS, 90.9% and 104%; with U251 CNS, 101% and 98%; in the assay with PC-3 prostate, 86.6% and 88.1%. In addition, the growth in the assay on SK-MEL-5 melanoma is 97.8% and 97.5%; in the assay on UACC-62 melanoma, 96.6% and 104%; in the assay on LOX IMVI melanoma, 89% and 86.9%; in the assay on SK-MEL-28 melanoma, 116% and 112%; in the assay on SK-MEL-2 melanoma, 93.3% and 108%; in the assay with EKVX NSCLC it was 103% and 97.3%. Moreover, the growth in the assay with SN12C renal is 92.4% and 91.9%; with UO-31 renal, 57.7% and 59%; in the assay on TK-10 renal, 200% and 103%; with ACHN renal, 99.7%; with CAKI-1 renal, 92.1% and 82.2%; with A498 renal it was 112% and 113%. In addition, the growth with CCRF-CEM leukemia was 55.8% and 58.3%; with MOLT-4 leukemia it was 84.2% and 73.4%.

For `CCOC(=O)C(=Cc1ccc(C#N)cc1)C(=O)OCC`, the growth in the assay on HCT-15 colon was -21% (active); in the assay on HT29 colon it was -39.7% (active); in the assay with SNB-75 CNS it was 42.9%; in the assay with SNB-19 CNS it was 65.2%; in the assay with U251 CNS it was 50.3%; in the assay on PC-3 prostate, 33.3%. Also, the growth was 59.6% in the assay on SK-MEL-5 melanoma; 10.6% in the assay on UACC-62 melanoma; -54.9% (active) in the assay with LOX IMVI melanoma; -17.7% (active) in the assay on SK-MEL-28 melanoma; 42.9% in the assay with SK-MEL-2 melanoma; 77.2% in the assay with EKVX NSCLC. Besides, the growth with SN12C renal was 45.9%; with UO-31 renal it was -33.9% (active); with TK-10 renal, -1.52% (active); with ACHN renal, -64.7% (active); in the assay with CAKI-1 renal, 48.6%; in the assay on A498 renal, 82.3%. Further, the growth in the assay on CCRF-CEM leukemia is 2.95% (active); with MOLT-4 leukemia, 10.6%.

On to `CC/C(=C(/c1ccc(Cl)cc1)c1ccc(OCCN2CCOCC2)cc1)c1ccccc1`, for which the growth in the assay on HCT-15 colon was 94.1%; in the assay on HT29 colon, 75.6%; in the assay with SNB-75 CNS, 105%; with SNB-19 CNS it was 98.6%; in the assay on U251 CNS it was 93.6%; with PC-3 prostate, 73.1%. For the same compound, the growth is 108% with SK-MEL-5 melanoma; 88.2% in the assay on UACC-62 melanoma; 108% with LOX IMVI melanoma; 98.8% in the assay with SK-MEL-28 melanoma; 93.7% in the assay on SK-MEL-2 melanoma; 85.1% in the assay on EKVX NSCLC. Moreover, the growth in the assay on SN12C renal is 95.8%; with UO-31 renal, 86.4%; in the assay with TK-10 renal it was 108%; in the assay with ACHN renal, 98.3%; with CAKI-1 renal it was 69.4%; in the assay with A498 renal, 99.7%. The growth was 83.9% in the assay on CCRF-CEM leukemia and 86% in the assay on MOLT-4 leukemia.

Take `COc1cc(/C=C/C(=O)c2ccc(NC(=O)CSc3nnc(-c4cc(-c5ccccc5)nc5ccccc45)n3-c3ccccc3)cc2)cc(OC)c1OC`: the growth is 65.9% in the assay on HCT-15 colon; 54.7% with HT29 colon; 104% in the assay on SNB-75 CNS; 95.1% in the assay with SNB-19 CNS; 94% with U251 CNS; 81.6% in the assay with PC-3 prostate. Further, the growth with SK-MEL-5 melanoma was 87%; in the assay with UACC-62 melanoma, 71.9%; in the assay on LOX IMVI melanoma, 89.4%; in the assay on SK-MEL-28 melanoma it was 101%; in the assay with SK-MEL-2 melanoma, 100%; with EKVX NSCLC it was 84.9%. The growth in the assay on SN12C renal was 83.8%; in the assay with UO-31 renal, 87.7%; in the assay with TK-10 renal, 109%; in the assay on ACHN renal it was 78.6%; in the assay on CAKI-1 renal it was 72.4%; in the assay on A498 renal it was 87.8%. The values for the growth in the assay with CCRF-CEM leukemia and in the assay on MOLT-4 leukemia were 84.2% and 52.7%, respectively.

(Values after PubChem BioAssay (NCI).)
